What was measured:
Conditions in all cases: concentration: 1 μM, replicates: in singlicate; n = 1
[1] = tested on: ROCK1
[2] = tested on: ROCK2
[3] = tested on: ROS1
[4] = tested on: RPS6KA4(Kin.Dom.1-N-terminal)
[5] = tested on: RPS6KA4(Kin.Dom.2-C-terminal)
[6] = tested on: RPS6KA5(Kin.Dom.1-N-terminal)
[7] = tested on: RPS6KA5(Kin.Dom.2-C-terminal)
[8] = tested on: T1, RSK1(Kin.Dom.1-N-terminal)
T1 construct: gene RPS6KA1

[9] = tested on: T2, RSK1(Kin.Dom.2-C-terminal)
T2 construct: gene RPS6KA1

[10] = tested on: T3, RSK2(Kin.Dom.1-N-terminal)
T3 construct: gene RPS6KA3

[11] = tested on: T4, RSK2(Kin.Dom.2-C-terminal)
T4 construct: gene RPS6KA3

[12] = tested on: T5, RSK3(Kin.Dom.1-N-terminal)
T5 construct: gene RPS6KA2

[13] = tested on: T6, RSK3(Kin.Dom.2-C-terminal)
T6 construct: gene RPS6KA2

[14] = tested on: T7, RSK4(Kin.Dom.1-N-terminal)
T7 construct: gene RPS6KA6

[15] = tested on: T8, RSK4(Kin.Dom.2-C-terminal)
T8 construct: gene RPS6KA6

[16] = tested on: S6K1
[17] = tested on: SBK1
[18] = tested on: SGK2
[19] = tested on: SGK3
[20] = tested on: SGK
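Also: KINOMEscan kinase panel screen.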

Row | SMILES | %Inh [1] [%] | %Inh [2] [%] | %Inh [3] [%] | %Inh [4] [%] | %Inh [5] [%] | %Inh [6] [%] | %Inh [7] [%] | %Inh [8] [%] | %Inh [9] [%] | %Inh [10] [%] | %Inh [11] [%] | %Inh [12] [%] | %Inh [13] [%] | %Inh [14] [%] | %Inh [15] [%] | %Inh [16] [%] | %Inh [17] [%] | %Inh [18] [%] | %Inh [19] [%] | %Inh [20] [%]
1 | COc1cc2ncn(-c3cc(OCC4CCCO4)c(C(N)=O)s3)c2cc1OC (stereo not shown) [GSK204607] | 0 | 0 | 8 | 0 | 3 | 9 | 8 | 13 | 0 | 0 | 0 | 9 | 2 | 0 | 22 | 0 | 0 | 0 | 0 | 0
2 | CC1=C(C(=O)Nc2cc3cn[nH]c3cc2F)C(c2ccc(C(F)(F)F)cc2)CC(=O)N1 (stereo not shown) [GSK429286] | 99.1 | 98.2 | 0 | 16 | 0 | 0 | 0 | 5 | 18 | 19 | 0 | 22 | 0 | 0 | 18 | 14 | 22 | 4 | 4 | 0
3 | CC(C)(C)c1ccc(C(=O)Nc2cn3cc(-c4cccnc4)ccc3n2)cc1 | 0 | 7 | 0 | 15 | 0 | 0 | 6 | 19 | 42 | 17 | 0 | 13 | 36 | 4 | 47 | 11 | 23 | 0 | 13 | 0
4 | COc1ccc(C2=C(Nc3cccc(C(=O)O)c3)C(=O)NC2=O)cc1 [SB-390765] | 20 | 0 | 14 | 19 | 17 | 2 | 9 | 30 | 7 | 34 | 8 | 9 | 2 | 16 | 30 | 15 | 35 | 21 | 22 | 29
5 | COc1cc2ncnc(Nc3ccc4nc(-c5ccccc5)[nH]c4c3)c2cc1OC.Cl [GW282450] | 18 | 30 | 47 | 6 | 0 | 11 | 3 | 0 | 0 | 0 | 27 | 15 | 0 | 1 | 0 | 16 | 20 | 0 | 0 | 0
6 | CCn1c(-c2cccnc2O)nc2cnccc21 [SB-736715] | 11 | 0 | 0 | 0 | 0 | 0 | 0 | 0 | 0 | 4 | 1 | 0 | 13 | 0 | 15 | 5 | 0 | 0 | 0 | 0
7 | Cn1ccc2ncnc(Oc3cccc(C(=O)Nc4ccccc4)c3)c21 | 0 | 16 | 4 | 0 | 18 | 19 | 0 | 0 | 9 | 0 | 0 | 0 | 13 | 14 | 0 | 0 | 0 | 2 | 26 | 0
8 | NC(=O)c1nnc2ccccc2c1N | 0 | 7 | 0 | 21 | 30 | 6 | 21 | 31 | 0 | 33 | 13 | 19 | 0 | 33 | 44 | 14 | 1 | 13 | 44 | 0
9 | CN1C(=O)C(Nc2ccc(Cl)c(C(=O)O)c2)=C(c2ccc(Cl)cc2)C1=O [SB-404290] | 5 | 0 | 18 | 0 | 2 | 0 | 0 | 0 | 12 | 28 | 8 | 0 | 1 | 33 | 0 | 53 | 24 | 9 | 19 | 13
10 | COc1ccccc1-c1ccc2c(NC(=O)C3CC3)n[nH]c2n1 [SB-711239] | 23 | 6 | 10 | 9 | 0 | 13 | 12 | 11 | 0 | 0 | 7 | 0 | 0 | 4 | 22 | 7 | 68 | 4 | 3 | 0
11 | Cn1ccc2ncnc(Oc3ccc(NC(=O)Nc4ccccc4)cc3)c21 | 0 | 24 | 15 | 21 | 0 | 0 | 2 | 0 | 0 | 0 | 0 | 12 | 0 | 0 | 0 | 0 | 0 | 7 | 28 | 1
12 | CCn1c(-c2ccccn2)nc2cnccc21 [SB-736398] | 14 | 30 | 0 | 13 | 0 | 15 | 0 | 65 | 0 | 15 | 32 | 5 | 0 | 1 | 0 | 7 | 0 | 2 | 0 | 3
13 | Cc1cccc(-c2nc(-c3ccc(S(C)(=O)=O)cc3)sc2-c2ccnc(NCCc3ccccc3)c2)c1 | 0 | 0 | 0 | 5 | 2 | 18 | 0 | 0 | 8 | 0 | 0 | 5 | 0 | 0 | 0 | 0 | 0 | 2 | 0 | 0
14 | CCCc1ccc(S(=O)(=O)NC2CCN(c3ccnc(Nc4ccc(F)cc4)n3)C2)cc1 (stereo not shown) [GSK1379715] | 11 | 0 | 0 | 0 | 0 | 0 | 0 | 7 | 0 | 8 | 20 | 13 | 0 | 0 | 0 | 0 | 5 | 0 | 0 | 0
15 | Cl.O=C(Nc1cccc(-c2nn3ncccc3c2-c2ccnc(Nc3cccnc3)n2)c1)c1c(F)cccc1F [GSK312879] | 0 | 0 | 0 | 20 | 0 | 9 | 0 | 8 | 10 | 27 | 6 | 23 | 10 | 12 | 0 | 14 | 41 | 1 | 0 | 0
16 | COc1cc(Nc2nccc(N3CCC(NC(=O)Nc4cc(C)ccc4C)C3)n2)cc(OC)c1OC (stereo not shown) [GSK1379762] | 12 | 2 | 42 | 8 | 0 | 22 | 2 | 2 | 0 | 0 | 2 | 9 | 0 | 0 | 14 | 3 | 6 | 12 | 0 | 0
17 | Cc1c(O)cccc1Nc1ccnc2ccc(C(F)(F)F)cc12.Cl [GW466413] | 10 | 20 | 3 | 17 | 0 | 32 | 0 | 0 | 2 | 0 | 16 | 0 | 0 | 4 | 0 | 0 | 0 | 0 | 2 | 0
18 | O=c1cc(N2CCOCC2)nc2n(Cc3cccc(Cl)c3Cl)ccn12 [GSK2286295] | 0 | 34 | 7 | 17 | 0 | 11 | 0 | 22 | 0 | 0 | 8 | 0 | 28 | 0 | 1 | 0 | 9 | 14 | 9 | 22
19 | Cn1ccc2ncnc(Oc3ccc(Nc4nc5ccccc5[nH]4)cc3)c21 | 0 | 0 | 0 | 0 | 0 | 7 | 0 | 0 | 0 | 0 | 0 | 0 | 0 | 0 | 0 | 0 | 0 | 0 | 0 | 0
20 | Cc1nnc(-c2ccc3occ(-c4ccc(S(C)=O)cc4)c3c2)[nH]1 (stereo not shown) | 20 | 0 | 0 | 0 | 11 | 0 | 15 | 9 | 33 | 13 | 5 | 0 | 7 | 0 | 36 | 4 | 0 | 5 | 17 | 1
